Measurements reported in PubChem BioAssay (NCI).
This is part of a sample that, as a whole, favours compounds with a hit. Of some 83,000 tested, about 20% had one in any assay.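 Cells were grown in 96-well plates and exposed to the test compound at a single concentration for 48 hours; results are reported as percent growth, with values below 10 considered active.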 Values without a mark were called inactive. The source made the active and inactive calls.

Legend:
Test in all cases: NCI-60 one-dose screen, 48 h (100 = growth as untreated, 0 = no growth, -100 = all killed)
Details in all cases: 10 µM unless noted
[1] = system: NCI-H23 lung
[2] = system: NCI-H226 lung
[3] = system: NCI-H322M lung
[4] = system: HOP-62 NSCLC
[5] = system: NCI-H460 lung
[6] = system: HOP-92 NSCLC
[7] = system: A549/ATCC NSCLC
[8] = system: 786-0 renal
[9] = system: COLO 205 colon
[10] = system: DU-145 prostate
[11] = system: K-562 leukemia
[12] = system: MALME-3M melanoma
[13] = system: MDA-MB-231 breast
[14] = system: RXF 393 renal
[15] = system: SF-268 CNS
[16] = system: SF-295 CNS
[17] = system: SF-539 CNS
[18] = system: UACC-257 melanoma
[19] = system: M14 melanoma

## O=C(NCCNC(=O)Oc1cccc2ccccc12)Oc1cccc2ccccc12
[1]
  growth: 91.2%
[2]
  growth: 79%
[3]
  growth: 99.1%
[4]
  growth: 84.7%
[5]
  growth: 106%
[6]
  growth: 79.8%
[7]
  growth: 93.4%
[8]
  growth: 106%
[9]
  growth: 94.7%
[10]
  growth: 112%
[11]
  growth: 102%
[12]
  growth: 141%
[13]
  growth: 68.8%
[14]
  growth: 104%
[15]
  growth: 83.9%
[16]
  growth: 111%
[17]
  growth: 101%
[18]
  growth: 88.3%
[19]
  growth: 107%

## CS(=O)(=O)N1CCN(Cc2cc3nc(-c4cccc5[nH]ncc45)nc(N4CCOCC4)c3s2)CC1 (tested in a mixture with another compound)
[1]
  growth: 23.4%
[2]
  growth: 8.7% (active)
[3]
  growth: 3.39% (active)
[4]
  growth: 23.6%
[5]
  growth: 21.7%
[6]
  growth: -37.6% (active)
[7]
  growth: 4.32% (active)
[8]
  growth: -10.5% (active)
[9]
  growth: 8.18% (active)
[10]
  growth: 21.3%
[11]
  growth: 58.5%
[12]
  growth: -15.2% (active)
[13]
  growth: 42.9%
[14]
  growth: -34.2% (active)
[15]
  growth: 31.4%
[16]
  growth: 1.83% (active)
[17]
  growth: 3.67% (active)
[18]
  growth: 20%
[19]
  growth: 25%

## CO[C@H]1/C=C/O[C@@]2(C)Oc3c(C)c(O)c4c(O)c(c(/C=N/N5C(C)CN(Cc6ccc(C#N)cc6)CC5C)c(O)c4c3C2=O)NC(=O)/C(C)=C\C=C\[C@H](C)[C@H](O)[C@@H](C)[C@@H](O)[C@@H](C)[C@H](OC(C)=O)[C@@H]1C (some centres undefined)
[1]
  growth: 11.5%
[2]
  growth: 49.5%
[3]
  growth: 28.7%
[4]
  growth: 43.8%
[5]
  growth: 3.3% (active)
[6]
  growth: 27.1%
[7]
  growth: 21.7%
[8]
  growth: 14.1%
[9]
  growth: 1.58% (active)
[10]
  growth: 45.3%
[11]
  growth: 16.3%
[12]
  growth: 8.74% (active)
[13]
  growth: 90.3%
[14]
  growth: 43.7%
[15]
  growth: 35%
[16]
  growth: 0.574% (active)
[17]
  growth: 16%
[18]
  growth: 45.1%
[19]
  growth: 36.8%

## Nc1ccccc1C#Cc1ccccc1C#Cc1ccc(OCCCCCCOc2ccc(C#Cc3ccccc3C#Cc3ccccc3N)cc2)cc1
[1]
  growth: 95.3%
[2]
  growth: 99.6%
[3]
  growth: 106%
[4]
  growth: 93.9%
[5]
  growth: 114%
[6]
  growth: 88.8%
[7]
  growth: 106%
[8]
  growth: 89.8%
[9]
  growth: 96.7%
[10]
  growth: 121%
[11]
  growth: 121%
[12]
  growth: 97.2%
[13]
  growth: 86%
[14]
  growth: 75.3%
[15]
  growth: 121%
[16]
  growth: 106%
[17]
  growth: 97.8%
[18]
  growth: 101%
[19]
  growth: 108%

## O=C(Nc1ccccc1S)c1ccccc1
[1]
  growth: 93.3%
[2]
  growth: 103%
[3]
  growth: 103%
[4]
  growth: 120%
[5]
  growth: 98.7%
[6]
  growth: 109%
[7]
  growth: 93.8%
[8]
  growth: 109%
[9]
  growth: 119%
[10]
  growth: 111%
[11]
  growth: 86.2%
[12]
  growth: 116%
[13]
  growth: 102%
[14]
  growth: 125%
[15]
  growth: 103%
[16]
  growth: 100%
[17]
  growth: 104%
[18]
  growth: 92.8%
[19]
  growth: 101%

## O=c1ccn(C2CC=C(CO)O2)c(=O)[nH]1 (centres undefined)
[1]
  growth: 91.9%
[2]
  growth: 95.7%
[3]
  growth: 95.9%
[4]
  growth: 102%
[5]
  growth: 124%
[6]
  growth: 38.1%
[7]
  growth: 106%
[8]
  growth: 93.4%
[9]
  growth: 106%
[10]
  growth: 108%
[11]
  growth: 92.8%
[12]
  growth: 80.9%
[13]
  growth: 104%
[14]
  growth: 8.91% (active)
[15]
  growth: 109%
[16]
  growth: 92.9%
[17]
  growth: 99.8%
[18]
  growth: 78.3%
[19]
  growth: 81.4%

## CC(C)Cn1cnc2c(NCn3nc(-c4cc(Cl)cc(Cl)c4Cl)n(/N=C/c4ccc(Cl)cc4)c3=S)nc3ccccc3c21
[1]
  growth: 80.9%
[2]
  growth: 73.4%
[3]
  growth: 81.6%
[4]
  growth: 79.4%
[5]
  growth: 99.1%
[6]
  growth: 45%
[7]
  growth: 77.9%
[8]
  growth: 90.7%
[9]
  growth: 94.6%
[10]
  growth: 106%
[11]
  growth: 53.8%
[12]
  growth: 109%
[13]
  growth: 73.4%
[14]
  growth: 80.7%
[15]
  growth: 102%
[16]
  growth: 71.9%
[17]
  growth: 90.4%
[18]
  growth: 77.2%
[19]
  growth: 104%

## O=C(NC1CCCCC1)c1ccc(Nc2ncnc3c2cnn3-c2ccccc2)cc1
[1]
  growth: 72%
[2]
  growth: 19.1%
[3]
  growth: 64%
[4]
  growth: -66.5% (active)
[5]
  growth: 42.2%
[6]
  growth: 37.7%
[7]
  growth: 16.6%
[8]
  growth: 72.1%
[9]
  growth: 65.4%
[10]
  growth: 54.6%
[11]
  growth: 73.2%
[12]
  growth: 2.93% (active)
[13]
  growth: 8.76% (active)
[14]
  growth: 62.2%
[15]
  growth: 36.9%
[16]
  growth: 73.4%
[17]
  growth: 43.7%
[18]
  growth: 56.5%
[19]
  growth: 69.1%

## O=c1c2ccccc2c2nccn2c2cc(Cl)ccc12
[1]
  growth: 72.6%
[2]
  growth: 155%
[3]
  growth: 129%
[4]
  growth: 71.7%
[5]
  growth: 101%
[6]
  growth: 28.8%
[7]
  growth: 71.7%
[8]
  growth: 91.6%
[9]
  growth: 112%
[10]
  growth: 98.1%
[11]
  growth: 57.7%
[12]
  growth: 159%
[13]
  growth: 126%
[15]
  growth: 91.9%
[16]
  growth: 85.5%
[17]
  growth: 94.2%
[18]
  growth: 66.5%
[19]
  growth: 110%

## COC(=O)[C@H](Cc1cn(C)cn1)NC(=O)[C@H](Cc1ccccc1)NC(=O)Nc1cc(C(F)(F)F)cc(C(F)(F)F)c1
[1]
  growth: -83.3% [100 µM] (active)
[2]
  growth: -50.9% [100 µM] (active)
[3]
  growth: -94.2% [100 µM] (active)
[4]
  growth: -97.4% [100 µM] (active)
[5]
  growth: -50% [100 µM] (active)
[6]
  growth: -97.3% [100 µM] (active)
[7]
  growth: -85.6% [100 µM] (active)
[8]
  growth: -91.4% [100 µM] (active)
[9]
  growth: -82.1% [100 µM] (active)
[10]
  growth: -99.7% [100 µM] (active)
[11]
  growth: -60.2% [100 µM] (active)
[12]
  growth: -86.3% [100 µM] (active)
[13]
  growth: -90.8% [100 µM] (active)
[14]
  growth: -84.3% [100 µM] (active)
[15]
  growth: -94.8% [100 µM] (active)
[17]
  growth: -94% [100 µM] (active)
[18]
  growth: -96.6% [100 µM] (active)
[19]
  growth: -90.9% [100 µM] (active)

## COc1cccc(C=Nc2cc(C(C)C)c(O)cc2C)c1O
[1]
  growth: 95.2%
[2]
  growth: 93%
[3]
  growth: 95.3%
[4]
  growth: 95%
[5]
  growth: 107%
[6]
  growth: 82.3%
[7]
  growth: 109%
[8]
  growth: 106%
[9]
  growth: 98.6%
[10]
  growth: 114%
[11]
  growth: 107%
[12]
  growth: 106%
[13]
  growth: 88.9%
[14]
  growth: 104%
[15]
  growth: 92.1%
[17]
  growth: 91.7%
[18]
  growth: 111%
[19]
  growth: 106%

## CCOc1cc(CCNS(=O)(=O)c2ccc(C)cc2)c(C(C)=O)cc1OCC
[1]
  growth: 89.3% [100 µM]
[2]
  growth: 81% [100 µM]
[3]
  growth: 108% [100 µM]
[4]
  growth: 96.6% [100 µM]
[5]
  growth: 76.9% [100 µM]
[6]
  growth: -5.84% [100 µM] (active)
[7]
  growth: 74.8% [100 µM]
[8]
  growth: 74.9% [100 µM]
[9]
  growth: 95.9% [100 µM]
[10]
  growth: 76.1% [100 µM]
[11]
  growth: 41.3% [100 µM]
[12]
  growth: 98.3% [100 µM]
[13]
  growth: 78.5% [100 µM]
[14]
  growth: 87% [100 µM]
[15]
  growth: 79.9% [100 µM]
[17]
  growth: 101% [100 µM]
[18]
  growth: 77.8% [100 µM]
[19]
  growth: 79.9% [100 µM]
